Assay results as given in ChEMBL document CHEMBL3988442, “University of Dundee, Small-Polar-MMV Screening Library” (2021).
For some assays here: Entries with a potency or affinity are not part of this list.

Experiments:
Parameters in all cases: scale not given: direction of the effect not stated beside the values
[1] = molecular target: Protein translocase subunit SecA (Escherichia coli (strain K12)) (UniProt P10408); experiment: Assay to Identify E. coli SecA ATPase Inhibitors; format: functional; details: 30 µM
[2] = molecular target: T1, Ubiquitin-activating enzyme e1, putative (Leishmania donovani (strain BPK282A1)) (UniProt E9BSI1); experiment: Leishmania donovani Ubiquitin Activating Enzyme (LdE1); format: functional; details: 30 µM
T1 sequence (whole entry): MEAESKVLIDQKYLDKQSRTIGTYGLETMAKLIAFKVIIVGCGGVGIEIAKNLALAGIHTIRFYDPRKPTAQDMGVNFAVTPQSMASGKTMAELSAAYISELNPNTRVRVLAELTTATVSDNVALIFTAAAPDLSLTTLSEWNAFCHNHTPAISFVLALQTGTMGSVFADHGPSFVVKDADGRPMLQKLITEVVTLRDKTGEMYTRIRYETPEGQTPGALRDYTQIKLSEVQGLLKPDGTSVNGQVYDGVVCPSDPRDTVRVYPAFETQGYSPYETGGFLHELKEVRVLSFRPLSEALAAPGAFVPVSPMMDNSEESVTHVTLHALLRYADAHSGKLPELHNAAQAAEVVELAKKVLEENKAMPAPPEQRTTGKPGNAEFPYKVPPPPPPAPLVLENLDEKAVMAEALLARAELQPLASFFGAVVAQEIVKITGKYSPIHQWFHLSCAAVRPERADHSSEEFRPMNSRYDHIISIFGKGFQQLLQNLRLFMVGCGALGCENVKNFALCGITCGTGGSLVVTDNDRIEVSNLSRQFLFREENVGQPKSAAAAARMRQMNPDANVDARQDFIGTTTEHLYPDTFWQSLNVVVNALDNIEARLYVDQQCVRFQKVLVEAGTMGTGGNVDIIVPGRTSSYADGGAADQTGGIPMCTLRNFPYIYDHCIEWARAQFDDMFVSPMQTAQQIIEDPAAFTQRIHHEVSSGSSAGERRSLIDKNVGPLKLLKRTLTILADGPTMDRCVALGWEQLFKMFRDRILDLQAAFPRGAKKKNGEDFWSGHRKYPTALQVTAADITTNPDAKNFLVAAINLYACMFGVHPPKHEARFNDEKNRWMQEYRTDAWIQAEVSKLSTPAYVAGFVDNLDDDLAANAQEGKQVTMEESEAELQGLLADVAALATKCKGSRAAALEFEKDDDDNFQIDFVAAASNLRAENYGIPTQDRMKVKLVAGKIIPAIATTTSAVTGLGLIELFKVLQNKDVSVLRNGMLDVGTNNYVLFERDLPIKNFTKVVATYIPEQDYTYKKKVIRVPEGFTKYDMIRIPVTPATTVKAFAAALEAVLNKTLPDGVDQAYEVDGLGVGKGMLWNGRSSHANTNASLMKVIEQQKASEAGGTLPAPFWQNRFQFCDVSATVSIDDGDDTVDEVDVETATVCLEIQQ

[3] = molecular target: AMP-activated protein kinase, AMPK (Homo sapiens) (UniProt P54646+O43741+P54619+Q9UGJ0+Q9Y478+Q13131+Q9UGI9); experiment: AMP-dependent Kinase enzyme assay. An in vitro enzyme assay that detects ADP turnover that is directly proportional to AMPK activity. This uses naive AMPK that is activated during the assay with MK-8722; format: functional; details: 30 µM
[4] = molecular target: Sialic acid-binding Ig-like lectin 9 (Homo sapiens) (UniProt Q9Y336); experiment: Hs-Siglec9 ALPHAscreen SOP 20170721; details: 10 µM
Trypanosoma cruzi = experiment: Trypanosoma cruzi phosphomannomutase and mannose-1-phosphate guanylyltransferase assay; format: functional; details: 10 µM
[5] = molecular target: T2, Arginase-2, mitochondrial (Homo sapiens) (UniProt P78540); experiment: in vitro enzyme assay to detect the production of urea directly proportional to the activity of Arginase II; format: functional; details: 33.3 µM; further: in the data most compounds retested in dose-response had high values
T2 sequence (whole entry): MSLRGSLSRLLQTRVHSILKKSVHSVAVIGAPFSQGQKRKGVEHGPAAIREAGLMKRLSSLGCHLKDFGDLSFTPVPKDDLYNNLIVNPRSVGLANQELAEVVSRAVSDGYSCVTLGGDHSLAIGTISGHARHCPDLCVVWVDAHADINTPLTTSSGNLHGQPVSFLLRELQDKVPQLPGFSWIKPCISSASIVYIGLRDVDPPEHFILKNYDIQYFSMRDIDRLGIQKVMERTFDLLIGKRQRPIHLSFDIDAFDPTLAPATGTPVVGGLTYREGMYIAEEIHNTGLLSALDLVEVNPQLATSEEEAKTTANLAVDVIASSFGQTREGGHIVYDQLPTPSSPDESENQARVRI

[6] = molecular target: T3, Proteasome subunit beta (Trypanosoma cruzi) (UniProt O96673); experiment: Trypanosoma cruzi proteasome chymotrypsin-like activity (TcProtChymo) assay.; further: in the data most compounds retested in dose-response had high values; format: functional; details: 9.37 µM
T3 sequence (whole entry): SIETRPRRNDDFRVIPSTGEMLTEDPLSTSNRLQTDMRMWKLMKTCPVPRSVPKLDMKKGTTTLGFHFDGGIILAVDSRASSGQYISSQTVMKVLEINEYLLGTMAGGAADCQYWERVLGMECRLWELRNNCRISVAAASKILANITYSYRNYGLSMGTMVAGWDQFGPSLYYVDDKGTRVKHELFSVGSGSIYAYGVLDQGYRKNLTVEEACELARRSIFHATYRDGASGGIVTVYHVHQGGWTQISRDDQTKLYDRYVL

Homo sapiens = species on record: Homo sapiens; experiment: To identify inhibition of the IFN signalling (Jak-Stat) pathway via expression of an eGFP reporter gene under the control of an IFN-stimulated response element (ISRE) containing MxA promoter.; format: functional; details: 30 µM
[7] = molecular target: T4, Tyrosyl-tRNA synthetase, putative (Trypanosoma cruzi (strain CL Brener)) (UniProt Q4DSP6); experiment: Trypanosoma cruzi tyrosyl tRNA synthetase (TcYRS) _High Tyrosine SOP; format: functional; details: 30 µM; further: in the data most compounds retested in dose-response had high values
T4 sequence (whole entry): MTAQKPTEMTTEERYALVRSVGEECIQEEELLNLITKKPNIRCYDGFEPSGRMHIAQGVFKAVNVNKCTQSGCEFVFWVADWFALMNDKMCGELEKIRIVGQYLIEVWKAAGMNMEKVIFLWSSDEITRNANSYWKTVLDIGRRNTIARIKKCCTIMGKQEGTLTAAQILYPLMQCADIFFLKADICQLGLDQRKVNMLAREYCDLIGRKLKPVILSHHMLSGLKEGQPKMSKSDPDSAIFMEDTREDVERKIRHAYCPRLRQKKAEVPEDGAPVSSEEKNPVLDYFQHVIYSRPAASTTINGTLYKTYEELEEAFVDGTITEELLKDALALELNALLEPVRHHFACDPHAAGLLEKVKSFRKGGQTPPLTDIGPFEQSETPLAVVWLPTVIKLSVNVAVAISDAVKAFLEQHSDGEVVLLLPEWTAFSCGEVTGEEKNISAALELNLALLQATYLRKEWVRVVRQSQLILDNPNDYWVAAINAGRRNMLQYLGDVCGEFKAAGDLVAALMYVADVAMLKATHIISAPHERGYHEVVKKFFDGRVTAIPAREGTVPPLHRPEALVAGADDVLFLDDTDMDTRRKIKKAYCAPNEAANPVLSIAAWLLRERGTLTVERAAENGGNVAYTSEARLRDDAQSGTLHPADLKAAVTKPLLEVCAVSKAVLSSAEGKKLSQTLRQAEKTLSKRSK

[8] = molecular target: T4, Tyrosyl-tRNA synthetase, putative (Trypanosoma cruzi (strain CL Brener)); experiment: Trypanosoma cruzi tyrosyl tRNA synthetase (TcYRS) SOP; format: functional; details: 30 µM
[9] = molecular target: Chromo domain-containing protein 1 (Saccharomyces cerevisiae (strain ATCC 204508 / S288c) (Baker's yeast)) (UniProt P32657); experiment: ScCHD-1 Enzyme Inhibition Assay; format: functional; details: 30 µM; further: in the data most compounds retested in dose-response had high values
Sequence of Chromo domain-containing protein 1 (Saccharomyces cerevisiae (strain ATCC 204508 / S288c) (Baker's yeast)) (P32657 whole entry, the tested form may be a part): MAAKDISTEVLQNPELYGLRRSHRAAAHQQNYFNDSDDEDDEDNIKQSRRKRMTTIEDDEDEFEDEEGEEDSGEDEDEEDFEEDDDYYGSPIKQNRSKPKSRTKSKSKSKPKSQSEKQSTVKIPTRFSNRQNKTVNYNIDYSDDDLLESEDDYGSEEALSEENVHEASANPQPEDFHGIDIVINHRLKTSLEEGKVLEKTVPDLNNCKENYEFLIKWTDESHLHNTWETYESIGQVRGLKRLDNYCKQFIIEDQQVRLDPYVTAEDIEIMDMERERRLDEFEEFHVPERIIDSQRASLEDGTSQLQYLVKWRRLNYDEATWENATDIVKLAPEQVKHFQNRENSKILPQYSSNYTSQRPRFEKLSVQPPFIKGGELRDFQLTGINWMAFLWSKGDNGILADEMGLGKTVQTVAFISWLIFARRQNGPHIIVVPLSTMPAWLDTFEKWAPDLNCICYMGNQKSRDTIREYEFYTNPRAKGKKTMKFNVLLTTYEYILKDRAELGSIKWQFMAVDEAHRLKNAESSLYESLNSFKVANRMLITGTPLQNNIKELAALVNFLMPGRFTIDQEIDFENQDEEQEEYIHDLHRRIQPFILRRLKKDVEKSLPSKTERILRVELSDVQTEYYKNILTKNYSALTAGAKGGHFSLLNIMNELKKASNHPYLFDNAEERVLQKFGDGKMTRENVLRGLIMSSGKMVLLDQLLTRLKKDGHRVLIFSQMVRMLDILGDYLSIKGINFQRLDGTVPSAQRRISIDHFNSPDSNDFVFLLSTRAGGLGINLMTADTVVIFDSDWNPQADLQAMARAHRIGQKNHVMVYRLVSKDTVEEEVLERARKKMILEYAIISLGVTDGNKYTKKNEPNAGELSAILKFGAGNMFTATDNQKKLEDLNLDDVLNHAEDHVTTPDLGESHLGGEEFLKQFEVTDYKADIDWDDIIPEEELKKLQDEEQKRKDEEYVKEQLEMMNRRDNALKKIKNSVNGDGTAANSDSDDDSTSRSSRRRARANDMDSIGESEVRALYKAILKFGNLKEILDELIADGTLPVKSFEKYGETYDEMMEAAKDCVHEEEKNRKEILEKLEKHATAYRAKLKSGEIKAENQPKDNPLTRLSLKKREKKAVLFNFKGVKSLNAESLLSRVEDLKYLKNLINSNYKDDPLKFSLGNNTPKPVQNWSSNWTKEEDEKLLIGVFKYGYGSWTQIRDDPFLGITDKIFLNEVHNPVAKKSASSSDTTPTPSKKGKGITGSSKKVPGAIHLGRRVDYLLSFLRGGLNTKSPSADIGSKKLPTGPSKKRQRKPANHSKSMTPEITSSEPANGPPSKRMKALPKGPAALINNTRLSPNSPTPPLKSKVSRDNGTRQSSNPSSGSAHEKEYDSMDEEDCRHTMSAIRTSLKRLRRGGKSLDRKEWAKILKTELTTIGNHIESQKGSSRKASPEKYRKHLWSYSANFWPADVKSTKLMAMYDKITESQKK

Sequence of Protein translocase subunit SecA (Escherichia coli (strain K12)) (P10408 whole entry): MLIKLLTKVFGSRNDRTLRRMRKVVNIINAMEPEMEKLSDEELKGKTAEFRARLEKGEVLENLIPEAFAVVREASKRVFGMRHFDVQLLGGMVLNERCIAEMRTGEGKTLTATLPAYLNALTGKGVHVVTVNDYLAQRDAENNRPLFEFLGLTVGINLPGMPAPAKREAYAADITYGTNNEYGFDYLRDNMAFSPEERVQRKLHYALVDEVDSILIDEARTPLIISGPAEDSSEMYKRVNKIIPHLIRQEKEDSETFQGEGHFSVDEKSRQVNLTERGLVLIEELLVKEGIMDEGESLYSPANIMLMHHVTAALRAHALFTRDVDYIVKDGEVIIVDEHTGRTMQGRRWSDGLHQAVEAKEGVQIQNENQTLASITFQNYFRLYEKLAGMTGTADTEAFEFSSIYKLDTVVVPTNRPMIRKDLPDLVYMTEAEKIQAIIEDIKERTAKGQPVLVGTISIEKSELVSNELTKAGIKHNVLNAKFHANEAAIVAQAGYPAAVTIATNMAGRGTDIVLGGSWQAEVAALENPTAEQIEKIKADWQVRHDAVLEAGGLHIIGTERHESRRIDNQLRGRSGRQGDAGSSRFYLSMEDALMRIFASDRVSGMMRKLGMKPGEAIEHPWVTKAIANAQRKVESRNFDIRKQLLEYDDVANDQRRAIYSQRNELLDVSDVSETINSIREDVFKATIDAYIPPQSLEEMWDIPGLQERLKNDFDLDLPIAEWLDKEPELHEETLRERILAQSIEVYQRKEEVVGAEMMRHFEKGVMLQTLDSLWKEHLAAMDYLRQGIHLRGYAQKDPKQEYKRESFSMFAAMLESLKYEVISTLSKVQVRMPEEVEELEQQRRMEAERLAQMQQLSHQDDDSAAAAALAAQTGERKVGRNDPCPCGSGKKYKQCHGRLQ
Sequence of Sialic acid-binding Ig-like lectin 9 (Homo sapiens) (Q9Y336 whole entry): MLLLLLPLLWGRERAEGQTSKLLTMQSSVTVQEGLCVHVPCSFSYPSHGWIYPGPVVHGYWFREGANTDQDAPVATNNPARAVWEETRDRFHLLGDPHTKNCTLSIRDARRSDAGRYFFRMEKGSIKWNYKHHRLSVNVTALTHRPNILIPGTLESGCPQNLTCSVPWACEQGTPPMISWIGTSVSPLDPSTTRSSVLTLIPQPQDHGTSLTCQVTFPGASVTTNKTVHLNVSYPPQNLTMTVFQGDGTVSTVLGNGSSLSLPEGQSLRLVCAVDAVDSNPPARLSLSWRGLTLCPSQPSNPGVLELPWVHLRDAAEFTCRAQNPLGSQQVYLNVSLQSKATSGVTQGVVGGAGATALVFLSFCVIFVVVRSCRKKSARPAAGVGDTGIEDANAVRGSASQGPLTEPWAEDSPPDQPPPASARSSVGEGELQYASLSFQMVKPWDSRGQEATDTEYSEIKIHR

| SMILES | Percent Effect [1] | Percent Effect [2] | Percent Effect [3] | Percent Effect [4] | Percent Effect (Trypanosoma cruzi) | Percent Effect [5] | Percent Effect [6] | Percent Effect (Homo sapiens) | Percent Effect [7] | Percent Effect [8] | Percent Effect [9] |
| --- | --- | --- | --- | --- | --- | --- | --- | --- | --- | --- | --- |
| Cn1cnc2c1C(COCC1CCOCC1)CN(C(=O)c1ccoc1)C2 (configuration not stated) | 1.37% | 18.7% | 4.82% | -8.07% | 1.38% | -1.63% | 14.5% | -17.8% | 1.06% | 6.41% | -5.31% |
| c1cnc2c(c1)cc([C@H]1CCCO1)n2CCN1CCOCC1 | -4.11% | 9.46% | 14.2% | 5.59% | -0.593% | -5.8% | 3.9% | 3.93% | 1.07% | 11.7% | -13.8% |
| CC(=O)N1CCN(C(=O)c2cc(-n3cnnn3)ccc2Cl)CC1 | -7.31% | 2.63% | -6.84% | 0.287% | -2.63% | -4.73% | 6.04% | 9.34% | -2.13% | -2.6% | 0.334% |
| Cc1n[nH]c(C(=O)NCc2ccnc(OCC(F)(F)F)c2)c1Br | -4.7% | 23.7% | -2.47% | 1.14% | 8.08% | -0.383% | 18.4% | 5.22% | 6.37% | 24.4% | -11.1% |
| c1csc(-c2nc(CN3CCOC(Cn4cccn4)C3)co2)c1 (configuration not stated) | -4.59% | 18.9% | -12.4% | 19.6% | 6.32% | -8.82% | 9.01% | 16.2% | 7.39% | 23.5% | -11.2% |
| CNC(=O)CS(=O)(=O)Cc1coc(-c2ccc(OC)cc2)n1 | -3.22% | 2.7% | -2.86% | -2.16% | -1.35% | -1.91% | 12.8% | 7.16% | 2.65% | -4.88% | -2.91% |
| COc1cccc(CN(C)C(=O)CN2CCN(c3nccn3C)CC2)c1 | -1.77% | 8% | -12.7% | 7.67% | 3.99% | 14.1% | 20.6% | 1.29% | 10.4% | 21% | -3.45% |
| COc1c(CNC(c2ccc(F)cc2)c2nccn2C)c(C)nn1C (configuration not stated) | -4.41% | 23.7% | -3.24% | -2.7% | 10.9% | -0.383% | 13.4% | 10.1% | 9.31% | 29.3% | -12.6% |
| CC(=O)NC1CCCN(C(=O)Nc2cnc3c(cnn3C(C)C)c2)C1 (configuration not stated) | -3.14% | 16.2% | 0.9% | 4.02% | -4.55% | -1.29% | 12.2% | 5.99% | 7.92% | 23.2% | -5.36% |
| CC(C)CCn1[nH]c(CNc2ccccc2)nc1=O | -2.4% | 2.63% | 4.53% | 4.24% | -9.06% | 2.37% | 16.2% | 2.77% | 2.13% | 2.6% | 4.81% |
| Cc1nc(C)n(CC2CCCN(CC(=O)Nc3nncs3)C2)n1 (configuration not stated) | -2.17% | -2.63% | 3.08% | 5.75% | -2.26% | -1.15% | 4.84% | -3.5% | 1.47% | 0% | -0.768% |
| COCCN1CCC(CNC(=O)c2cc(C)cc(C)c2)C1 (configuration not stated) | -6.49% | 10.5% | -7.62% | 15.5% | 6.26% | -1.8% | 8.88% | -10.5% | 6.4% | 13.6% | -4.84% |
| Cc1cc(C)n(C2CN(CC(=O)N(C)Cc3ccc(C)o3)C2)n1 | -4.24% | 5.26% | 17.1% | 6.03% | 2.82% | 3.55% | 9.49% | -0.498% | 34% | 28.6% | -4.43% |
| CCCc1cc(=O)n(CC(N)=O)c(-n2nc(C)cc2C)n1 | -1.73% | 7.79% | 7.17% | -1.59% | 2.46% | -4.52% | 10.1% | 32% | 3.17% | 11.5% | -9.6% |
| CC(C)CN1CCC2(C=C(C(=O)N3CCCC3)c3ccccc32)CC1 | -2.44% | 0% | -1.76% | 3.68% | -6.76% | -56.8% | 7.35% | 1.33% | 5.21% | 10% | -7.39% |
| O=C(CCc1ccccc1)N1CCn2cc(CN3CCCC3)nc2C1 | 0.2% | 5.2% | -2.41% | 2.78% | -1.08% | -3.23% | 11.8% | 7.71% | 12.7% | 16.7% | -2.74% |
| CC(C)C(=O)N1CCC(c2nc(O)cc(-c3ccncc3)n2)CC1 | -5% | 25.7% | 5.51% | -2.98% | 3.16% | -2.09% | 10.9% | 14.4% | 5.38% | 11.7% | -14.2% |
| CSCC(=O)N1CCCC(n2ccnc2C(C)C)C1 (configuration not stated) | -0.321% | 15.8% | -1.19% | -13.5% | -6.63% | 5.4% | 6.01% | -1.49% | 8.37% | 18.5% | -9.2% |
| CC(C)N1CCOCC2(CN(Cc3nccs3)CCO2)C1 (configuration not stated) | -5.04% | 20.8% | -4.7% | -3.15% | 2.66% | 0.645% | 16.7% | 3.46% | 9.52% | 14.1% | -7.32% |
| CCN1CCC2(CC1)CC(NC(=O)N(C)C)c1cc(C)ccc12 (configuration not stated) | -2.37% | 16% | 4.2% | 0.476% | 3.28% | -52.9% | 14.4% | -15.2% | 8.33% | -50% | -7.48% |
| Cc1cccc(CS(=O)(=O)NCC(O)Cc2ccccc2)c1 (configuration not stated) | -3.31% | 5.48% | -2.41% | 8.56% | 3.33% | 10.4% | 11.2% | 7.9% | 5.38% | 12.5% | -5.28% |
| Cc1nc(C)n(CC2CCCCN2CC(=O)NC2CCOCC2)n1 (configuration not stated) | -5.64% | 18.2% | 6.87% | 5.39% | 6.37% | -6.05% | 5.07% | -0.818% | 3.88% | 19.5% | -7.41% |
